Measurements: PubChem BioAssay AID2235 (The Scripps Research Institute Molecular Screening Center, 2010)
The whole screen tested about 320,000 compounds, of which about 2,800 (0.88%) were called active. For the sample, actives were picked, then their nearest neighbours and some compounds at random. A number with no mark means an inactive call.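 The calls were made as follows: active = inhibition above the mean inhibition of all tested compounds plus 3 SD, computed separately for each screening campaign (cut at about 15% in these data); inactive = the rest.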

Each molecule was assayed against Serine/threonine-protein phosphatase PP1-alpha catalytic subunit (Homo sapiens) (UniProt P62136) (assay: PP1-alpha phosphatase inhibitors, primary screen, counter-screen for PP5 inhibitor project, biochemical, fluorescence, OMFP substrate, single point (AID 2235)). Conditions: purified PP1alpha, at 6.7 µM, stronger effect = higher value.
Chain of Serine/threonine-protein phosphatase PP1-alpha catalytic subunit (Homo sapiens) (P62136 whole entry, looked up): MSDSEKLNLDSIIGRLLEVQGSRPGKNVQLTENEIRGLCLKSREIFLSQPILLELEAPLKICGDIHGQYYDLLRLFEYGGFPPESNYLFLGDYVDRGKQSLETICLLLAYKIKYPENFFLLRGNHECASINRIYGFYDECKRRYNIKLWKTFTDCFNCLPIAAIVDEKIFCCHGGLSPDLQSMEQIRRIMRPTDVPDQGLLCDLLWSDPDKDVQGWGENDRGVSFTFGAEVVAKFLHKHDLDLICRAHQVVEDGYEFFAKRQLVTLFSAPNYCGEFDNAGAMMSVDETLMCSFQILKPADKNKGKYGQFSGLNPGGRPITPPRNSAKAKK

Row | Compound | inhibition
1 | Brc1ccc(C2=CC(c3ccco3)n3ncnc3N2)cc1 (stereo not drawn) | 0.45%
2 | CCOC(=O)Cc1cc(=O)[nH]c(=O)[nH]1 | -3.59%
3 | CC(NCc1ccccc1OC1CCCC1)c1ccccc1 (stereo not drawn) | -3.47%
4 | Cc1ccc(NC(=O)Nc2cccc(C(F)(F)F)c2)nc1 | 2.27%
5 | O=C(CSc1nnc(C2CC2)n1Cc1ccccc1)Nc1cccnc1Cl | 18% (active)
6 | c1ccc(C(c2ccccc2)N2CCN(Cc3nnnn3C3CCCCC3)CC2)cc1 | 1.36%
7 | COCC(=O)Nc1c(I)c(C(=O)NCC(O)CO)c(I)c(C(=O)N(C)CC(O)CO)c1I (stereo not drawn) | -5.4%
8 | COC(=O)CCCC1=CC2=C(c3ccccc3)C(=O)C(C)(OC(=O)C3CCCC3)C(=O)C2=CN1c1ccc(OC)cc1 (stereo not drawn) | -4.53%
9 | CCCCCCCCCCOC(=O)Cn1c(COc2cccc(OC)c2)[n+](C)c2ccccc21 | 33% (active)
10 | Cc1ccc(Oc2nc(-c3ccccn3)nc3ccccc23)cc1 | 17.4% (active)
11 | C#CCOCCOCCOCCNc1nc(N2CCN(C(=O)[C@H](C(C)C)n3cc(CCO)nn3)CC2)nc(N2CCN(C(=O)[C@H](C(C)C)n3cc(CCO)nn3)CC2)n1 | -0.91%
12 | O=C(CSc1nc2ccccc2c(=O)n1CCCO)NC1CC1 | -4.92%
13 | Cc1nc2cccnc2nc1C | 2.22%
14 | Cc1ccc2nc(N3CCN(C(=O)c4ccco4)CC3)sc2c1 | -4.18%
15 | C/C(=N/NC(=O)CCc1ccccc1)c1ccco1 | -1.45%
16 | Cc1ccc(-c2cc(C(=O)Nc3nn[nH]n3)c3ccccc3n2)c(C)c1 | 21.8% (active)
17 | O=C(CC(c1ccccc1)c1cc(Cl)ccc1O)NCCN1CCOCC1 (stereo not drawn) | -1.01%
18 | CCOc1ccc2sc(NS(=O)(=O)c3ccc(N)cc3)nc2c1 | 1.47%
19 | COC(=O)CC(=O)N1CCN(c2ccc(Cl)c(Cl)c2)CC1 | -1.17%
20 | O=C(N/N=C/c1cc([N+](=O)[O-])ccc1O)/C(=C\c1cccs1)NC(=O)c1ccccc1 | 19.9% (active)
21 | Cc1ccc(-c2nn(-c3ccccc3)cc2CN(Cc2ccccc2)C(=O)CCC(=O)O)o1 | -2.67%
22 | Cc1ccc(C)c(NC(=O)CSc2nc3c(oc4ccccc43)c(=O)n2-c2ccccc2)c1 | 10.1%

Row | Compound | inhibition
23 | O=C(c1cc(C(=O)N2CCN(c3ccc(F)cc3)CC2)cc([N+](=O)[O-])c1)N1CCN(c2ccc(F)cc2)CC1 | 1.38%
24 | O=C(CN1CCc2ccccc21)NC(c1ccccc1)c1ccccc1 | 17.5% (active)
25 | Cc1nn(-c2ncc(C(F)(F)F)cc2Cl)c(=O)n1-c1ccccc1 | -0.83%
26 | Cc1ccc(S(=O)(=O)N(C)c2ccc(OCC(=O)NC3=NCCS3)cc2)cc1 | -1.97%
27 | COCCC(=O)N1CCC(Oc2ccc(C(=O)NCc3ccon3)cc2)CC1 | -0.97%
28 | CCCN(CCC)CCCNC(=O)CNC(=O)c1nn(-c2ccc(OC)cc2)c(=O)c2ccccc12 | -4.54%
29 | O=C(/C=C/c1ccc(F)cc1)NCCNC(=O)/C=C/c1ccc(F)cc1 | -0.56%
30 | COCCN(CCOC)S(=O)(=O)c1ccc(/C(O)=C(\C#N)c2nc3ccccc3[nH]2)cc1 | -3.73%
31 | C/C(=N\NC(=O)CC(C)C)c1c(C(F)(F)F)[nH]n(-c2nc3ccccc3s2)c1=O | 4.43%
32 | COc1ccc(NS(=O)(=O)c2ccc(C)c(C(=O)NCC(c3cccs3)N3CCOCC3)c2)cc1 (stereo not drawn) | -0.23%
33 | COc1c(F)c(F)c(-c2csc(N)n2)c(F)c1F | -1.76%
34 | Oc1ccc(C2Nc3cccc4cccc(c34)N2)cc1 | 30.9% (active)
35 | CC(=O)NCc1ccc(-c2csc(NC(=O)CCCc3nc4ccccc4c(=O)[nH]3)n2)cc1 | -1.25%
36 | C=CCOc1ccc(/C=C2\SC(=S)N(CCC(=O)O)C2=O)cc1 | 6.24%
37 | Cc1ccc(NC(=O)N2CCC(c3nc4c(nnn4Cc4c(F)cccc4Cl)c(=O)[nH]3)CC2)cc1 | 4.5%
38 | CS(=O)(=O)N(CC(=O)N1CCN(c2cccc(Cl)c2)CC1)c1ccccc1 | -1.41%
39 | CCCc1nnc(NC(=O)CCC(=O)N2CCN(S(=O)(=O)c3ccc(OC)cc3)CC2)s1 | -4.44%
40 | CCOc1ccc(C(O)Cn2c(=N)n(CCN3CCCCC3)c3ccccc32)cc1 (stereo not drawn) | 0.66%
41 | CCOC(=O)C1=C(CCc2ccccc2)NC(=O)NC1c1ccc2ccccc2c1 (stereo not drawn) | 9.37%
42 | CCOCCCNc1nc(-c2ccccc2)nc2ccccc12 | 3.36%
43 | O=C(Nc1ccc(S(=O)(=O)Nc2nccs2)cc1)c1cc(-c2ccncc2)nc2ccccc12 | 27.5% (active)
